# In PubChem BioAssay (Tox21):
# Values joined by “and” are separate entries in the source; they are usually repeats but may differ in a detail not shown here. Equal values may be shown once. Inconclusive results are not listed. Where a call stands in place of a potency, no number is given. A number with no mark means an inactive call. Active and inactive are the calls of the source. Calls follow the shape of the dose curve; as a rule, active = well fitted inhibition curve with a large enough effect in the repeat runs; inconclusive = weak or mixed curves; inactive = no such curve, though single readings can be large or run the other way.
# Molecular target: Cytochrome P450 2C19 (Homo sapiens) (UniProt P33261)
# Assay: Cytochrome P450 Family 2 Subfamily C Member 19 (CYP2C19) small molecule antagonists: luciferase reporter qHTS assay (AID 1671197); also: nearly all actives have a fitted effect of over 65% in size
# Conditions: P450-Glo CYP2C19 enzyme, luciferin luminescence, 1 h; series mostly up to 115 µM
# Source text: National Center for Advancing Translational Sciences [NCATS]
# U.S. Environmental Protection Agency [EPA]
# National Institutes of Environmental Health Sciences [NIEHS]
# National Toxicology Program [NTP]
# U.S. Food and Drug Administration [FDA]
# Cytochrome P450 (CYP) enzymes are membrane-bound hemeproteins that play a key role in metabolism of drugs and xenobiotics. Evaluation of the effect of chemicals on CYP isozymes is useful to minimize the adverse drug reactions and toxicities in drug development process. Tox21 chemicals were tested for their effect on CYP enzyme activities by using P450-Glo (TM) screening systems (Promega Corporation, Madison, WI). These systems provide a luminescent method containing proluciferin substrates and are converted to luciferin products by CYP isozymes. The luciferin products formed are detected with a luciferin detection reagent, and the amount of light produced is proportional to CYP activity. P450-Glo (TM) CYP2C19 screening system (Catalog. No. V9880) was used to detect the compounds that interfere in CYP2C19 activity. The positive control compound used for CYP2C19 assay is ketoconazole (Sigma-Aldrich, St. Louis, MO).
# Tox21 Assay Protocol Summary:
# Two ul of enzyme-substrate mix was dispensed into medium binding white/solid 1536-well plates (Greiner Bio-One North America Inc., Monroe, NC) using a BioRaptr Flying Reagent Dispenser (FRD, Beckman Coulter, Brea, CA). Compounds dissolved in DMSO and positive control (ketoconazole) were transferred to the assay plates at 23 nl using a Pintool station (Wako, San Diego, CA). The assay plates were incubated at room temperature for 10 min. Then 2 ul of NADPH regeneration solution was added to each well of the assay plates using an FRD and incubated at 37C for 1 h. The reaction was stopped by adding 4 ul of detection reagent using an FRD and after 20 min incubation at room temperature the luminescence signal was measured using a ViewLux plate reader (Perkin Elmer, Shelton, CT). Data were expressed as relative luminescence units.
# Potency is read from the fitted curve at half-maximal effect.
# Sequence of Cytochrome P450 2C19 (Homo sapiens) (P33261 whole entry, looked up): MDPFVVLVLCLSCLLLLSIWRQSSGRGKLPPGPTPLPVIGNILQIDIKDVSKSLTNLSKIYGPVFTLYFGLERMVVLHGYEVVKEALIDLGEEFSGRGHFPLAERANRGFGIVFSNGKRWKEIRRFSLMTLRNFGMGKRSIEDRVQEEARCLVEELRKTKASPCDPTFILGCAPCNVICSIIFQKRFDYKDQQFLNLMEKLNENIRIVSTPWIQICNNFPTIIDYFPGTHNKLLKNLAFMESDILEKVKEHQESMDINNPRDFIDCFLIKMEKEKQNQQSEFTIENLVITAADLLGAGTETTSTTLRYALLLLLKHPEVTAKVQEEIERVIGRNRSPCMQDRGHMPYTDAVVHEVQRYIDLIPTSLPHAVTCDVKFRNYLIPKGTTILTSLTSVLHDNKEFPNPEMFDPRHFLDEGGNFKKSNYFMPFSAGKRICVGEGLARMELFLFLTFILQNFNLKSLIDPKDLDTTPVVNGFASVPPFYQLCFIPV
SMILES,Potency,"activity change, negative = inhibition"
CCOC(=O)C(Cl)Cc1cc(-n2nc(C)n(C(F)F)c2=O)c(F)cc1Cl (stereo not given),5.64 µM (active),
CNC(=O)O/N=C(/CSC)C(C)(C)C,20 µM (active),
Cc1ccc2c(c1)C1CN(C)CCC1N2 (stereo not given),,-12.5% [at 23.6 µM]
O=C(Cl)c1ccccc1,41.1 µM (active),
NNCc1ccccc1,36.2 µM (active),
CC[C@H](O)C(C[C@H](C)N(C)C)(c1ccccc1)c1ccccc1,inactive,
O=C(Cl)C(Cl)(Cl)Cl,inactive,
Clc1cc2c(cc1Cl)Oc1cc(Cl)c(Cl)cc1O2,,-2.53% [at 0.435 µM]
CCNc1nc(Cl)nc(NC(C)(C)C)n1,35.6 µM (active),
CCCN1CCC[C@@H]2Cc3nc(N)ncc3C[C@H]21,inactive,
Cc1ccc2cc(C)ccc2c1,inactive,
CC1=C2[C@H]3OC(=O)[C@@H](C)[C@@H]3CC[C@@]2(C)C=CC1=O,inactive,
NCCOS(=O)(=O)O,inactive,
CCNP(=S)(OC)O/C(C)=C/C(=O)OC(C)C (stereo not given),0.0894 µM (active),
ClC(Cl)(Cl)Cl,inactive,
[P]#[In],inactive,
O=C1C2CC=CCC2C(=O)N1SC(Cl)(Cl)Cl (stereo not given),39.8 µM (active) and 8.79 µM (active),
CCC(=O)OC1(c2ccccc2)CCN(C)CC1,inactive,
C#CCOC(=O)/C=C(C)/C=C/CC(C)CCCC(C)C (stereo not given),79.6 µM (active),
CCN(CCO)CCn1c(Cc2ccccc2)nc2c1c(=O)n(C)c(=O)n2C,inactive,

SMILES,Potency,"activity change, negative = inhibition"
O=C(NC(O)C(Cl)(Cl)Cl)NC(O)C(Cl)(Cl)Cl (stereo not given),inactive,
CC(C)(C1CCC(O)CC1)C1CCC(O)CC1 (stereo not given),71 µM (active),
CC(=O)CN(CC(C)=O)N=O,inactive,
C=C1CC[C@@]2(O)[C@H]3Cc4ccc(O)c5c4[C@@]2(CCN3CC2CC2)[C@H]1O5,inactive,
C=CCCC#N,61.7 µM (active),
O=C(O)CBr,inactive,
C=C(Cl)CSC(=S)N(CC)CC,34.7 µM (active),
CCN[C@@H](C)Cc1cccc(C(F)(F)F)c1,inactive,
CCN(CC)CCOC(=O)C(O)(c1ccccc1)c1ccccc1,inactive,
CCOC(=O)CC(SP(=S)(OC)OC)C(=O)OCC (stereo not given),178 nM (active) and 436 nM (active),
CC(=O)OCC1=C(C(=O)O)N2C(=O)[C@@H](N)[C@H]2SC1,15.1 µM (active),
C1CN2CCC1CC2,43.6 µM (active),
O=C1CCCCC1Cl (stereo not given),40.4 µM (active),
CCOC(=O)COc1ccc(Cl)cc1Cl,22.4 µM (active),
CCCOc1nn(C(=O)NS(=O)(=O)c2ccccc2C(=O)OC)c(=O)n1C,inactive,
O=C(Cl)/C=C/C(=O)Cl,inactive,
CC(C)(C)NC[C@H](O)c1ccc(O)cc1Cl,inactive,
CC(C)(C)C(=O)C(Cl)Cl,inactive,
O=C/C=C/c1ccco1,inactive,
C[C@H]1CCCC(=O)CCC/C=C/c2cc(O)cc(O)c2C(=O)O1,17.2 µM (active) and 29.2 µM (active),
